Laboratory results from PubChem BioAssay (EPA / NIEHS).
Values joined by “and” are separate entries in the source; they are usually repeats but may differ in a detail not shown here. Equal values may be shown once. Results filed as inconclusive are left out. Some structures have more than one record in an assay (separate samples or runs), and their calls can disagree. Active and inactive are the calls of the source. Rule for the calls, unless noted: active = hit-call score of the fitted dose curve at least 0.9, where 1 is the maximum; inconclusive = response in the unintended direction; inactive = score below 0.9.

Legend:
[1] = read-out: UDP glucuronosyltransferase (UGT1A6), UGT1A6 (gene 54578); experiment: LTEA_HepaRG_UGT1A6: Life Technologies and Expression Analysis (LTEA) Assay for UDP glucuronosyltransferase (UGT1A6) using HepaRG (AID 2283539; active = hit-call score of the fitted dose curve at least 0.9, where 1 is the maximum; inactive = score below 0.9); details: mRNA level, 48 h; actives raise or lower the signal
Summary of the method: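 Expression was quantified by TaqMan qRT-PCR on Fluidigm arrays with ACTB/GAPDH/POLR2A normalization and bidirectional fitting against 0.5% DMSO. HepaRG cells (~100,000/well) were treated in duplicate for 48 h at eight half-log concentrations up to 100 uM in serum-free induction medium.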

[2] = read-out: X-box binding protein 1 (XBP1), XBP1 (gene 7494); experiment: LTEA_HepaRG_XBP1: Life Technologies and Expression Analysis (LTEA) Assay for X-box binding protein 1 (XBP1) using HepaRG (AID 2283540; active = hit-call score of the fitted dose curve at least 0.9, where 1 is the maximum; inactive = score below 0.9); details: mRNA level, 48 h; actives raise or lower the signal
Summary of the method: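 XBP1 transcript by qRT-PCR (housekeeping-normalized: ACTB, GAPDH, POLR2A) after 48 h chemical treatment of HepaRG cells, 8-point half-log series topping at 100 uM, vehicle 0.5% DMSO. Gain and loss of signal fitted relative to DMSO.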

[3] = LTEA_HepaRG_LDH_cytotoxicity: Cytotoxicity Assessment in the Life Technologies and Expression Analysis (LTEA) Assay (AID 2283563);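 for AC50: LDH activity released into spent culture medium as a marker of cell death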
Summary of the method: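 LDH release into culture medium read after 48 h chemical treatment of HepaRG cells. Duplicate wells, eight-point half-log series topping at 100 uM, 0.5% DMSO vehicle and baseline.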

[4] = TOX21_p53_BLA_p2_viability: Viability Assessment in the Tox21 HCT-116 p53 Agonism Beta-lactamase Assay, Phase 2 (AID 2283591);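 note: compound exposure lasted 16 h at 37 °C; actives lower the ATP signal meaning cytotoxicity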
Summary of the method: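 HCT-116 p53-bla cells (4000/well) rested 5 h at 37C, then received compounds in DMSO (217-fold dilution) for 16 h at 37C, 5% CO2. After the CCF4 read, CellTiter-Glo was added; ATP luminescence was read after 30 min at room temperature.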

[5] = molecular target: Cellular tumor antigen p53 (Homo sapiens) (UniProt P04637); experiment: TOX21_p53_BLA_p2_ratio: Tox21 HCT-116 p53 Agonism Beta-lactamase Assay, Ratio, Phase 2 (AID 2283592)
Summary of the method: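 Read-out is the blue/green (460/530 nm, 405 nm excitation) ratio after 2 h CCF4-AM loading, fitted as gain versus DMSO. Compounds, pinned at 217-fold dilution from DMSO stocks, stayed 16 h on HCT-116 beta-lactamase reporter cells seeded 5 h earlier.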

[6] = TOX21_p53_BLA_p3_viability: Viability Assessment in the Tox21 HCT-116 p53 Agonism Beta-lactamase Assay, Phase 3 (AID 2283593);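 note: cells exposed to compound for 16 h before reading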
Summary of the method: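 HCT-116 cells (4000/well) rested 5 h at 37C, then got DMSO compounds by pin tool (217-fold dilution) for 16 h at 37C, 5% CO2. After the bla read, CellTiter-Glo was added and luminescence read at 30 min, room temperature.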

[7] = TOX21_p53_BLA_p4_viability: Viability Assessment in the Tox21 HCT-116 p53 Agonism Beta-lactamase Assay, Phase 4 (AID 2283597);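 note: hits lower the luminescence signal meaning cytotoxicity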
Summary of the method: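 Cytotoxicity as reduced cellular ATP (CellTiter-Glo luminescence, 30 min room temperature), measured in the same wells following the CCF4 FRET p53 reading. Human HCT-116 cells received compounds in DMSO (217-fold dilution) for 16 h.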

[8] = molecular target: Cellular tumor antigen p53 (Homo sapiens) (UniProt P04637); experiment: TOX21_p53_BLA_p5_ratio: Tox21 HCT-116 p53 Agonism Beta-lactamase Assay, Ratio, Phase 5 (AID 2283599)
Summary of the method: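 HCT-116 cells carrying a p53-inducible beta-lactamase reporter were seeded at 4000 cells/well and dosed after 5 h with compound in DMSO (217-fold dilution). After 16 h at 37C, CCF4-AM substrate was added for 2 h, and the 460/530 nm emission ratio was scored as gain-of-signal versus DMSO.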

[9] = TOX21_p53_BLA_p5_viability: Viability Assessment in the Tox21 HCT-116 p53 Agonism Beta-lactamase Assay, Phase 5 (AID 2283600)
Summary of the method: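 Viability came from CellTiter-Glo ATP luminescence, read after 30 min at room temperature. Before this, HCT-116 p53-bla cells (4000/well) had 16 hours of compound exposure at 37C, with DMSO stocks diluted 217-fold on transfer.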

[10] = molecular target: Cellular tumor antigen p53 (Homo sapiens) (UniProt P04637); experiment: TOX21_p53_BLA_p4_ratio: Tox21 HCT-116 p53 Agonism Beta-lactamase Assay, Ratio, Phase 4 (AID 2283601)
Summary of the method: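 HCT116 cells carrying an inducible beta-lactamase reporter were plated at 4000 cells/well, rested 5 h, then exposed to compounds in DMSO (217-fold dilution) for 16 h at 37C. CCF4-AM substrate was loaded 2 h at room temperature; 460/530 nm emission ratio scored gain-of-signal versus DMSO.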

[11] = Tanguay_ZF_120hpf_MORT_legacy: (Legacy) Oregon State University Tanguay Lab 120 Hour Post-fertilization zebrafish Assay for Mortality (AID 2283633);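 for AC50: fitted as increase in binary mortality versus DMSO negative control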
Summary of the method: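 Static waterborne exposure from 6 to 120 hpf at 28C of single dechorionated wild-type (5D) embryos per well, 0.64% DMSO final. Death recorded present/absent by brightfield at 24 and 120 hpf.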

[12] = Tanguay_ZF_120hpf_AXIS_legacy: (Legacy) Oregon State University Tanguay Lab 120 Hour Post-fertilization zebrafish Assay for Body Axis Malformation (AID 2283635);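 for AC50: potency for an increased fraction of larvae scored with body axis malformation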
Summary of the method: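 Binary scoring of axis defects at 120 hpf under brightfield, fitted positive versus DMSO. Tropical 5D embryos, chorion removed by pronase at 4 hpf, were singly exposed in sealed, dark plates at 28C from 6 hpf; DMSO 0.64% final.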

[13] = Tanguay_ZF_120hpf_EYE_legacy: (Legacy) Oregon State University Tanguay Lab 120 Hour Post-fertilization zebrafish Assay for Eye Malformation (AID 2283636);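 note: binary presence or absence of eye malformation scored by brightfield in 120 hpf larvae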
Summary of the method: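 Static waterborne exposure of dechorionated zebrafish embryos (strain Tropical 5D), 6 to 120 hpf, sealed plates at 28C, 0.64% DMSO vehicle. Eye malformation is scored as a binary endpoint, with gain of signal analysed relative to DMSO.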

[14] = Tanguay_ZF_120hpf_SNOU_legacy: (Legacy) Oregon State University Tanguay Lab 120 Hour Post-fertilization zebrafish Assay for Snout Malformation (AID 2283637)
Summary of the method: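 Dechorionated zebrafish, individually housed from 6 hpf in covered, sealed wells at 28C with 0.64% DMSO vehicle, were examined at 120 hpf for snout malformation. Responses were binary and analysed positive-direction relative to DMSO.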

[15] = Tanguay_ZF_120hpf_JAW_legacy: (Legacy) Oregon State University Tanguay Lab 120 Hour Post-fertilization zebrafish Assay for Jaw Malformation (AID 2283638);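 for AC50: active means more embryos with jaw malformation than DMSO controls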
Summary of the method: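 Binary jaw-malformation call at 120 hpf by brightfield microscopy. Embryos (Tropical 5D strain, chorion removed at 4 hpf) were dosed statically at 6 hpf, one per well, at 28C with 0.64% DMSO. Embryos that died were not scored.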

[16] = Tanguay_ZF_120hpf_OTIC_legacy: (Legacy) Oregon State University Tanguay Lab 120 Hour Post-fertilization zebrafish Assay for Otic Vesicle Malformation (AID 2283639)
Summary of the method: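 Wild-type zebrafish larvae, whole-embryo exposure from early stage to 120 hpf at 28C. Binary brightfield scoring of otic vesicle morphology, fitted in the positive direction against the DMSO baseline.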

[17] = Tanguay_ZF_120hpf_PE_legacy: (Legacy) Oregon State University Tanguay Lab 120 Hour Post-fertilization zebrafish Assay for Pericardial Edema (AID 2283640);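 for AC50: potency for increased incidence of pericardial edema versus DMSO baseline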
Summary of the method: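 Scoring was binary, by brightfield microscopy at 120 hpf, and skipped where mortality occurred. Wild-type embryos were kept under sealed, foil-covered static exposure at 28C in 0.64% (vol/vol) DMSO.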

[18] = ATG_XTT_Cytotoxicity: Cytotoxicity Assessment in the Attagene TRANS-FACTORIAL HepG2 Assay (AID 2283584)
Summary of the method: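 Viability endpoint from XTT after 24 h chemical exposure of reporter-transfected human HepG2 liver cells; signal loss fitted relative to DMSO negative control.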

[19] = Tanguay_ZF_120hpf_YSE_legacy: (Legacy) Oregon State University Tanguay Lab 120 Hour Post-fertilization zebrafish Assay for Yolk Sac Edema (AID 2283634);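 for AC50: actives raise the incidence of yolk sac edema above the DMSO baseline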
Summary of the method: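 Presence or absence of yolk sac edema was recorded at 120 hpf in surviving larvae. These were wild-type Tropical 5D embryos, chorion removed at 4 hpf, held in static exposure at 28C from 6 hpf with 0.64% DMSO vehicle.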

[20] = molecular target: Cellular tumor antigen p53 (Homo sapiens) (UniProt P04637); experiment: TOX21_p53_BLA_p3_ratio: Tox21 HCT-116 p53 Agonism Beta-lactamase Assay, Ratio, Phase 3 (AID 2283596)
Summary of the method: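 Cells were seeded at 4000/well, rested 5 h at 37C, then dosed with DMSO compound solutions (217-fold dilution) for 16 h. CCF4-AM substrate was loaded for 2 h at room temperature, and the 460/530 nm emission ratio was fitted for gain of signal versus DMSO.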

Measured: AC50

Chain of Cellular tumor antigen p53 (Homo sapiens) (P04637 whole entry, looked up): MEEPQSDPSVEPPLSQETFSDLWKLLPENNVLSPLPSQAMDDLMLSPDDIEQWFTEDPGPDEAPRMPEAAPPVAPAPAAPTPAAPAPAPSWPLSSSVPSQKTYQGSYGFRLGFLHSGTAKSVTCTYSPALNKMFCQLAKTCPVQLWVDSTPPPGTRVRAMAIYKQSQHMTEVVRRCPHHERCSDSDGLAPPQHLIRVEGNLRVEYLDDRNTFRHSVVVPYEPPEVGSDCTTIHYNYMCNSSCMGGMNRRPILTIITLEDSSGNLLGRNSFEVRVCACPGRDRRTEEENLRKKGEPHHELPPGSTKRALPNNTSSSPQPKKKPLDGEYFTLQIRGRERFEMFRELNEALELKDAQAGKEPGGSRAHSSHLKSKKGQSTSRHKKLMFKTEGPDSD

COc1cccc(-c2ccc(/C=C\CN3CCCCCC3)cc2Cl)c1
active: [1] 80.4 µM | [3] 68.8 µM | [4] 57.8 µM | [5] 70.5 µM | [7] 52.5 µM | [10] 73.8 µM | [11] 32.4 µM
inactive: [2] | [6] | [8] | [9] | [12] | [13] | [14] | [15] | [16] | [17]

O=C1CCCCCN1
inactive: [1] | [2] | [3] | [18] | [5] | [7] | [8] | [9] | [10] | [11] | [14] | [15] | [16] | [17]

CN(C)c1ccc(N=NS(=O)(=O)O)cc1
inactive: [1] | [2] | [3] | [18] | [4] | [5] | [6] | [7] | [8] | [9] | [10] | [11] | [19] | [12] | [14] | [15] | [16] | [17]

O=C1OC(=O)C2C3C=CC(C3)C12 (stereo unspecified)
inactive: [1] | [2] | [18] | [4] | [5] | [6] | [20] | [7] | [8] | [9] | [10] | [11] | [19] | [12] | [13] | [14] | [15] | [16] | [17]

NC(=O)NO
inactive: [1] | [2] | [3] | [18] | [5] | [20] | [7] | [8] | [9] | [10] | [11] | [12] | [13] | [14] | [15] | [16] | [17]

Cc1ccc(N)cc1O
inactive: [1] | [2] | [3] | [5] | [6] | [7] | [8] | [9] | [10] | [11] | [13] | [14] | [15] | [16] | [17]

CN(C)c1ccc(Cc2ccc(N(C)C)cc2)cc1
active: [1] 85.6 µM
inactive: [2] | [3] | [5] | [6] | [7] | [8] | [9] | [10] | [11] | [12] | [13] | [14] | [15] | [17]

CC(=O)c1ccc2c(c1)[C@H](NC(=O)c1ccc(F)cc1)[C@@H](O)C(C)(C)O2
inactive: [1] | [2] | [3] | [4] | [6] | [20] | [7] | [8] | [9] | [10] | [11] | [19] | [12] | [14] | [15] | [16] | [17]

CC(C)=CCCC(C)=CC=O
inactive: [1] | [2] | [3] | [18] | [5] | [20] | [7] | [9] | [10] | [11] | [12] | [13] | [14] | [15] | [16] | [17]

O=C(OC[C@H]1O[C@@H](OC(=O)c2cc(O)c(O)c(OC(=O)c3cc(O)c(O)c(O)c3)c2)[C@H](OC(=O)c2cc(O)c(O)c(OC(=O)c3cc(O)c(O)c(O)c3)c2)[C@@H](OC(=O)c2cc(O)c(O)c(OC(=O)c3cc(O)c(O)c(O)c3)c2)[C@@H]1OC(=O)c1cc(O)c(O)c(OC(=O)c2cc(O)c(O)c(O)c2)c1)c1cc(O)c(O)c(OC(=O)c2cc(O)c(O)c(O)c2)c1
inactive: [2] | [3] | [18] | [9] | [11] | [12] | [13] | [14] | [15] | [16] | [17]
active: [1] 5.4 µM | [4] 17.2 µM and 5.28 µM | [5] 12.9 µM and 6.14 µM | [20] 11.2 µM and 5.34 µM | [7] 14.1 µM and 3.93 µM | [8] 17 µM and 10.6 µM | [9] 6.49 µM | [10] 7.98 µM and 3.2 µM

CCN(C(=O)c1cc(C)cc(OC[C@H](C)Nc2ccncc2)c1)C(C)C
active: [3] 49.7 µM
inactive: [1] | [2] | [5] | [6] | [7] | [8] | [9] | [10] | [11] | [19] | [12] | [13] | [14] | [15] | [16] | [17]

COc1ccc(-n2nc(C(F)F)cc2-c2ccc(S(C)=O)cc2)cc1 (stereo unspecified)
active: [19] 24.8 µM | [12] 47 µM | [13] 51.6 µM | [14] 40.4 µM | [15] 46.7 µM | [17] 37.7 µM
inactive: [1] | [2] | [18] | [4] | [5] | [6] | [20] | [7] | [8] | [11] | [16]
